# Data reported in PubChem BioAssay (NCI).
# The panel holds about 83,000 compounds, 20% with a hit somewhere; the sample as a whole holds those more often.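 Results are percent growth after 48 hours of single-concentration exposure. 100 means growth as in untreated cells, lower positive values show inhibition; negative values down to -100 show cell death.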 A number with no mark means an inactive call. Calls of active or inactive are those of the source. Rule for the calls: active = growth percent below 10; inactive = the rest.
# Tested on: HL-60(TB) leukemia
# Assay: NCI-60 one-dose screen, 48 h (100 = growth as untreated, 0 = no growth, -100 = all killed)
# Conditions: 10 µM unless noted
row,SMILES,growth
1,CCCC[n+]1ccc(SCC(=O)n2ccc3ccccc32)c2ccccc21,86.8%
2,O=C(CSc1nnc(-c2ccc(Cl)cc2)n1-c1ccccc1)Nc1ccc(Cl)cc1,79.8%
3,CCC(=C(c1ccc(OCCN(C)C)cc1)c1ccc(OCCN(C)C)cc1)c1ccc(Cl)cc1,-59.5% (active)
4,COc1ccc(/C=N/NC(=O)c2[nH]c3ccc(Br)cc3c2-c2ccccc2)o1,-20.2% (active)
5,Cc1ccc(C2=NN(C)C(=O)C3(CCCC3)C2)cc1,77.8%
6,Clc1ccc(-c2cn3cc(Cc4ccc(Cl)c(Cl)c4)sc3n2)cc1,80.3%
7,N/C(=N\c1nc2c(Br)cccc2s1)C(Br)Br,7% (active)
8,COc1ccc2c(c1)c(-c1nnc(N)nc1-c1c[nH]c3ccc(F)cc13)cn2C,-0.122% (active)
9,COc1ccc(/C=C2\SC(=Nc3cc(C)[nH]n3)NC2=O)cc1,87.1%
10,Cn1cc(-c2cc(N)n3nc(-c4cn(C)c5ccc(F)cc45)cc3n2)c2cc(F)ccc21,-32.4% (active)
11,COc1cc(/C=C2\C(=O)Nc3cc(Cl)ccc32)ccc1OCc1ccc(F)cc1,120%
12,C(=C(\C1=NCCN1)n1cnc2ccccc21)/c1ccc2ccccc2c1,50.5%
13,CC1=C(C)C(=O)C(Nc2ccc3c(c2)OCO3)=C(Br)C1=O,44.2%
14,Cc1ccc(NC(=O)c2cccc(CN3CCN(C)CC3)c2)cc1Oc1ccc(-c2[nH]nc3ncnc(N)c23)cc1,46.8%
15,Cc1ccc(Nc2nc(SC(C)C)nc(-c3ccccc3)c2C#N)cc1,118%
16,C=CCN(C)S(=O)(=O)/N=C1\NC(=O)NC1=C(Cl)Cl,-51.7% (active)
17,O=S(=O)(NCCNc1nccc(-n2cnc3ccccc32)n1)c1ccc(Br)cc1,114%
18,CCCC(=O)NC(c1cccc(N(C)C)c1)c1cc(C)c2cccnc2c1O (stereo not given),0.32% (active)
19,CN(C)CCCOc1c2ccccc2nc2c1oc1ccc(Cl)cc12,9.14% (active)
20,NCCN1CCN(c2nc(-c3ccccc3)nc3nc(-c4ccccc4)oc23)CC1,-5.94% (active)

row,SMILES,growth
1,CNC(=O)c1cc(Oc2ccc3nc(NC(=O)c4ccc(CN5CCCN(C)CC5)c(C(F)(F)F)c4)sc3c2)ccn1,-65.2% (active)
2,CC(C)(O)c1cncc(-c2ccc3ncnc(N4CCc5cc(F)c(Cl)cc54)c3c2)c1,1.38% (active)
3,C=C(C=O)[C@@H]1CC[C@]2(C(=O)O)CC[C@]3(C)C(CC[C@@H]4[C@@](C)(CCC#N)[C@H](C(=C)C=O)CC[C@]43C)[C@@H]12 (stereo not given in full),2.63% (active)
4,C[C@@H]1CN(c2ccc3ncc(C#Cc4cncc(C(=O)Nc5ccc(CN6CCN(C)CC6)c(C(F)(F)F)c5)c4)n3n2)C[C@H](C)O1,-30.7% (active)
5,N[C@@H](Cc1cn(-c2ccnc3ccccc23)nn1)C(=O)O,110%
6,CNC(=O)c1cc(Oc2ccc3nc(NC(=O)c4ccc(N5CCOCC5)c(C(F)(F)F)c4)sc3c2)ccn1,94.2%
7,O=C(CNc1nc(-c2cccc([N+](=O)[O-])c2)cs1)Nc1cccc([N+](=O)[O-])c1,-9.99% (active)
8,CN1CCN(c2ccc(Nc3nc(NCCCNS(=O)(=O)c4ccc(F)cc4)c4sccc4n3)cc2)CC1,28.8%
9,CN1CCN(c2ccc(Nc3nc(NCCNS(=O)(=O)c4ccc5ccccc5c4)c4sccc4n3)cc2)CC1,-29.5% (active)
10,Cc1ccc(S(=O)(=O)NCCCNc2nccc(-c3[nH]c(-c4ccccc4)nc3-c3ccc(F)c(O)c3)n2)cc1,82.4%
11,O=C(CCCN1C(=O)/C(=C/c2ccccc2F)SC1=S)N1CCOCC1,93.5%
12,O=C(CCCCCCN1CC(=O)N2[C@@H](c3cccc(Br)c3)c3[nH]c4ccccc4c3C[C@H]2C1=O)NO,6.52% (active)
13,Oc1ccc(CSc2nnc(-c3ccc(Cl)cc3)n2-c2ccccc2)c2cccnc12,23.6%
14,CC(=O)Nc1ccc(NC(=O)Nc2cccc(-c3nc(-c4ccc(NC(=O)c5cccs5)cc4Cl)no3)c2)cc1C(F)(F)F,5.88% (active)
15,COc1ccc(CCN2C(=O)CSC2=S)cc1,54.6%
16,N#Cc1nc(-c2ccccc2)oc1N1CCC(C2(C(F)(F)F)N=N2)CC1,95.4%
17,CC(=O)Nc1nc(C)c(-c2csc(Nc3ccccc3)n2)s1,33.6%
18,Fc1ccc(-c2cn3c(-c4c[nH]c5ccc(Br)cc45)csc3n2)cc1,104%
19,CC(=O)N1C(=S)NC(=O)C1CC(C)C (stereo not given),106%
20,Cc1ccc2c(c1)C(=O)/C(=C/c1cccc(F)c1)S2,98.9%
